TrxR1 substrate – rat thioredoxin reductase 1 substrate activity | O89049 | purified TrxR1 substrate turnover, NADPH consumption readout | Potency, µM (top dose mostly 114 µM), inactives show at the highest dose activity change, negative = substrate turnover | actives 0.01% (n = 390,000) | AID 588456; further: potency means the concentration at half of the fitted maximal effect; nearly all actives have a fitted effect of over 50% in size
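Rat TrxR1, dispensed at 90 nM, was prereduced with 400 uM NADPH (final) for 5 min at ~22 deg C, then incubated with compound 15 min before 400 uM selenite. A first-read NADPH fluorescence drop versus no-compound background flagged substrates.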
Giardia kill – kills Giardia lamblia; actives 0.15% (n = 340,000); Giardia lamblia trophozoite viability; activity change, % at 7.66 µM, hits read low; AID 540267; in the data active means activity change below about -80%; inconclusive means between about -30% and that limit;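 further: parasites exposed to compound for two days anaerobically before the ATP read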
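Luminescent ATP signal served as the viability read-out, measured 15-30 min after adding ATP detection reagent to trophozoites that had been incubated with compounds for 48 hrs at 37 deg C anaerobically at 100 cells/well.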
PI4K2A block – blocks human PI4K2A kinase activity. activity change, negative = inhibition, % at 76.9 µM. actives 0.13% (n = 420,000). AID 1346378. Q9BTU6. purified PI4K2A, ADP-Glo luminescence, 1 h; stronger effect = lower value; in the data active means activity change below about -50%; inconclusive means mostly about -30% to -49%;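 further: -100% = wells without enzyme as full effect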
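In this quantitative HTS, ADP production by PI4K2A was quantified luminescently after 1 h at ambient temperature; 100 microM adenosine served as plate-quality control.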
FBPA coupling cs – counter-screen for Giardia aldolase inhibitors: coupling enzyme system; AID 2472; actives 0.67% (n = 290,000); activity change, negative = inhibition, % at 58.2 µM, hits read low; coupling enzyme system counterscreen, AmpLite Red fluorescence; in the data active means activity change below about -30%
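Activity here indicates interference with the coupling reaction, not aldolase inhibition. Compounds at 57.5 uM final met coupling enzymes for 10 min at RT; substrate and AmpLite Red detection followed, with a 525/598 nm fluorescence read after 20 min.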
rTrxR1 inhibitor – rat TrxR1 inhibition; O89049; recombinant rTrxR1, NADPH fluorescence consumption, selenite substrate; Potency, µM (highest dose often 114 µM), for the others: top-dose activity change, negative = inhibition, usual class: inhibitors; actives 1% (n = 390,000); further: potency means the concentration at half of the fitted maximal effect; nearly all actives have a fitted effect of over 65% in size
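Rat TrxR1 (90 nM in the dispensed reagent) was pre-reduced with 400 uM NADPH for 5 min at room temperature, then incubated with compound for 15 min. After 400 uM selenite was added, NADPH fluorescence (Ex 340/Em 450 nm) was followed for 8 min.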
GALK inhibitor – galactokinase (human) inhibition. P51570. Purified GALK, Kinase-Glo residual ATP luminescence. Potency, µM (doses to about 57.5 µM), without a hit: top-dose activity change, negative = inhibition, usual class: inhibitors. actives 0.007% (n = 270,000); further: potency means the concentration at half of the fitted maximal effect
Target sequence (P51570 whole entry, looked up): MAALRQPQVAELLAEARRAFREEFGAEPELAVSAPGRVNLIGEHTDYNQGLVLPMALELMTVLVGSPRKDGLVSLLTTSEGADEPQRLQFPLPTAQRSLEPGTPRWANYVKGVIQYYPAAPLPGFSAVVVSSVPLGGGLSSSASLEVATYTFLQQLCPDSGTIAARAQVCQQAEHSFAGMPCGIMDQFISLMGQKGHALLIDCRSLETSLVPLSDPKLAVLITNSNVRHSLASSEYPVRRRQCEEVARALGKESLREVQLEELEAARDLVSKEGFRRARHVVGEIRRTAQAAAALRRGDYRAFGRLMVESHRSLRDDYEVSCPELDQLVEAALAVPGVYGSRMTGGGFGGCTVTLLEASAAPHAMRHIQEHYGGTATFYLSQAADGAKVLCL
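Human GALK (5 nM) with 35 uM ATP and 100 uM galactose in 20 mM HEPES pH 8.0, 5 mM MgCl2, 60 mM NaCl, 1 mM DTT, 0.01% BSA. After 1 h at room temperature, leftover ATP was read by Kinase-Glo Plus luminescence.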
The depositor's hits bear a star; ? = inconclusive; . = no result given; [ ] = another dose, or the depositor's remark. This is a sample that favours compounds with a hit; in the whole collection about 1.5% have one here. Unless noted, the call rests on the fitted dose curve; in most records, active means well fitted curve in the direction sought with a large enough effect; inconclusive means small, poorly fitted or top-dose-only effect, or another doubt; inactive means no such curve, though single readings can be large; an effect the other way counts as inactive or inconclusive. Unless noted, on the % scale 0 is the no-effect control and ±100 the full control effect.

SMILES	TrxR1 substrate	Giardia kill	PI4K2A block	FBPA coupling cs	rTrxR1 inhibitor	GALK inhibitor
Cc1onc(-c2c(Cl)cccc2Cl)c1C(=O)Cl	.	.	-5	.	.	.
NC(=O)c1oc2ccccc2c1NC(=O)c1ccc(F)cc1	3%	-12	-3	4	7%	1%
Cc1ccc(CNC(=O)C2CCN(S(=O)(=O)c3cccs3)CC2)o1	1%	-9	-3	2	8.9µM*	2%
O=[n+]1c2c(n([O-])c3cc(Br)ccc31)CCCC2	-14%	?	1	1	-20%	0%
CC(C)c1cc(NC(=O)CCl)on1	0%	7	2	1	50µM*	0%
O=S(=O)(Nc1cccc2cccnc12)c1ccccc1O	.	.	.	-37*	.	.
CCOC(=O)c1cc([N+](=O)[O-])c([N+](=O)[O-])cc1NC(C)=O	-5%[57.1 µM]	4	26	-3	3.2µM*	.
CC1(C)CC(=O)C2=C(C1)N(c1cccc(O)c1)C1=C(C2)C(=O)CC(C)(C)C1	15%	-2	-4	-36*	20%[57.1 µM]	2%
CCCC(=O)N1c2nc(-c3ccco3)nn2C2(CCCCC2)[C@@H]2CCCC[C@@H]21	-2%	.	1	.	?	.
CCCc1ncc(C(=O)O)s1	.	.	0	.	.	.
Cn1c(=O)c(C(=O)COC(=O)c2cc(-c3ccco3)nc3ccccc23)c(N)n(Cc2ccccc2)c1=O	.	.	.	1	.	.
CC(C)(C)c1cc(NC(=O)CCl)n(-c2ccccc2)n1	9%	-14	1	-1	?	-3%
Cc1ccc2c(c1)CCCN2C(=O)Nc1ccc2c(c1)OCO2	8%[57.1 µM]	5	-3	-40*	9%[57.1 µM]	-1%
O=C1/C(=C/c2ccco2)Oc2c1ccc(O)c2CN1CCCCC1	-22%[57.1 µM]	-4	0	-8	?	.
CCCN1C(=O)COc2ccc(C(=O)c3ccccc3C(=O)O)cc21	4%[57.1 µM]	6	6	5	8%[57.1 µM]	2%
Cc1[nH][nH]c(=O)c1C(c1ccc(Br)cc1)c1c(C)[nH][nH]c1=O	0%	-8	?	-3	-8%	-1%
O=C(CSc1ccccc1Cl)c1ccco1	-8%	-2	-11	-4	?	9%
CCC(C(=O)NCCc1ccc(OC)c(OC)c1)n1nc(C)c2sc3ccccc3c2c1=O (centres undefined)	30%	.	2	.	16%	.
COc1cc(C(C[N+](=O)[O-])c2c(-c3ccccc3)cc3ccccn23)cc(OC)c1OC (centres undefined)	0%	-5	4	-29	1.8µM*	2%
Cc1sc2ccccc2[n+]1CCc1ccccc1	-2%	.	.	.	10%	.
O=C1Nc2ccccc2CCc2ccccc21	0%	?	-2	.	19%	.
COCCNC(=S)Nc1ccc2nsnc2c1	-4%	11	?	-43*	?	0%
C[n+]1ccc(/C=C/c2ccc(C=S)cc2)c2ccccc21	-9%	.	.	.	-35%	.
CN(CC(=O)Nc1ccc(N2CCOCC2)cc1)Cc1c(O)ccc2ccccc12	13%[57.1 µM]	-23	-2	-21	4µM*	-3%
CCCCCCCCCCCCC/C=C/[C@@H](O)[C@H](CO)NC(=O)CCCCC	.	.	.	-11	.	.
O=C(O)/C=C/C(=O)c1ccc(O)cc1	-6%	17	-11	8	18µM*	-1%
O=[N+]([O-])c1ccc(Sc2cccc[n+]2[O-])c2nonc12	-1%[57.1 µM]	-2	?	-80*	1.6µM*	2%
COc1cc2c(c(OC)c1OC)C(c1ccc(O)cc1)CC(=O)O2 (centres undefined)	-2%	-5	4	-32*	6%	.

Assay outcomes deposited in PubChem by National Center for Advancing Translational Sciences (NCATS).
